According to PubChem BioAssay AID686979 (National Center for Advancing Translational Sciences (NCATS), 2013):
Screen size: about 420,000 compounds; about 50,000 (12%) were called active. Another 26% or so got no clear call; they are omitted. This excerpt belongs to a sample that is enriched for actives. A number with no mark means an inactive call. Calls follow the shape of the dose curve; as a rule, active = well fitted inhibition curve with a large enough effect; inconclusive = small, poorly fitted or top-dose-only effect; inactive = flat fitted curve, though single readings scatter.

experiment: qHTS for Inhibitors of human tyrosyl-DNA phosphodiesterase 1 (TDP1): qHTS in cells in presence of CPT; conditions: chicken DT40 Tdp1-/-;hTDP1 cells + 20 nM CPT, ATP luminescence, 48 h; series mostly up to 46.2 µM; activity change, negative = growth inhibition: at the top concentration; also: nearly all actives have a fitted effect of over 55% in size
Summary of the method: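 Chicken DT40 Tdp1-/- cells complemented with human TDP1, 400 cells/well, exposed to compounds plus 20 nM camptothecin for at least 48 h at 37 C; viability read as ATP content by CellTiter-Glo luminescence.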
% is scaled to controls: 0 for no effect and ±100 for the full control effect; potency is read from the fitted curve at half-maximal effect.

Row | SMILES | activity change, negative = growth inhibition | Potency
1 | COc1ccc(N2CCN(Cc3nnc(-c4ccccc4)o3)CC2)cc1 | -12.2% | –
2 | CCn1cc(/C=C2/SC(=S)NC2=O)c(C)n1 | -18% | –
3 | CCc1nc2ccccc2c(C(=O)NCc2ccc(OC)cc2)c1C | -20.2% | –
4 | COc1ccc(Cl)cc1NC(=O)CCC(=O)c1ccc(C)cc1 | -25.1% | –
5 | CC1(c2ccccc2)NC(=O)N(CC(=O)Nc2cc(Cl)ccc2N2CCOCC2)C1=O (stereo not given) | -0.724% | –
6 | COC(=O)c1scc(S(=O)(=O)C(C)(C)C)c1-n1cccc1 | -11.3% | –
7 | COc1ccc(/C=C/C(=O)NC(=S)NN2CCCCC2c2cccnc2)cc1 (stereo not given) | -1.05% | –
8 | CCn1nc(C(=O)NNC(=O)C2CSC3(C)CCC(=O)N23)c2ccccc2c1=O (stereo not given) | 0.936% | –
9 | Cc1c(OC(C)C(=O)NCC2CCC(C(=O)O)CC2)ccc2c1oc(=O)c1ccccc12 (stereo not given) | -15.5% | –
10 | CC(=O)C[C@H](O)CC(=O)[C@@H]1OC(=O)[C@@H](C)C/C=C\Cc2ccccc21 | 1.45% | –
11 | COC(=O)c1sc(SC)c(S(=O)(=O)C(C)C)c1N/N=C(\C#N)S(=O)(=O)c1ccccn1 | 1.69% | –
12 | C/C(=N\NC(=S)NCc1ccccc1)C1CCCCC1 | – | 6.51 µM (active)
13 | CCCCCn1c(CCNC(=O)c2ccc(F)cc2)nc2ccccc21 | – | 23.1 µM (active)
14 | COc1ccc(N(Cc2cc3cc(OC)ccc3[nH]c2=O)S(C)(=O)=O)cc1 | -13.5% | –
15 | Cc1ccc(NC(=O)Cc2nnc(SCC(=O)Nc3nncs3)n2C)cc1 | 0.361% | –
16 | O=C(NC1CCCC1)C1CCN(C(=O)Nc2cccc(Cl)c2)CC1 | 0.714% | –
17 | CCN(CC)c1ccc(NC(=O)c2ccc(=O)[nH]c2)cc1S(=O)(=O)Nc1ccc(OC)cc1 | – | 29.1 µM (active)
18 | Cc1cccc(C(=O)OC(C)CN2CCCC2)c1 (stereo not given) | -0.708% | –
19 | CN(C)/N=C/c1cn(-c2ccccc2)nc1-c1cccnc1 | -32.9% | –
20 | CC(=O)Oc1ccc2c(=O)oc(-c3ccc([N+](=O)[O-])cc3)nc2c1 | – | inactive

Row | SMILES | activity change, negative = growth inhibition | Potency
21 | S=C(NC1CCCCC1)NN1CCOCC1 | -5.84% | –
22 | CCn1cc(CN2CCC(C(=O)Nc3cccc(-c4cccc(Cl)c4)c3)CC2)cn1 | – | 16.4 µM (active)
23 | O=C(CC1SC(=Nc2ccccc2F)N(CCN2CCOCC2)C1=O)Nc1ccc(F)cc1F (stereo not given) | -10.2% | –
24 | CCc1ccc2oc(-c3ccc(NC(=O)c4cc5ccccc5o4)cc3)nc2c1 | -21.5% | –
25 | CN(C)c1ccc(-c2nc(NCCN3CCOCC3)c3ccccc3n2)cc1 | – | 5.8 µM (active)
26 | O=C(c1ccc(Cl)c(S(=O)(=O)N2CCCCC2)c1)N1CCCCCC1 | -26.3% | –
27 | Cc1cs/c(=N\N=C\c2ccc(O)cc2)n1Cc1ccco1 | -14.2% | –
28 | CC(=O)N1c2ccc(S(=O)(=O)N3CCC(C(=O)NCc4ccc(F)cc4)CC3)cc2CC1C (stereo not given) | -26.5% | –
29 | Cc1nc2ccccn2c(=O)c1NC(=O)c1cccs1 | 2.74% | –
30 | CC(C)=CCc1c(O)c(CC=C(C)C)c2occ(-c3ccc(O)cc3)c(=O)c2c1O | – | 18.4 µM (active)
31 | O=C(Nc1ccc2nc(SCC(=O)N3CCc4ccccc43)sc2c1)c1ccccc1F | -18.9% | –
32 | Cc1c(Cl)c([N+](=O)[O-])nn1Cc1ccc(C(=O)N/N=C\c2cc(Cl)ccc2O)o1 | – | 3.66 µM (active)
33 | O=[N+]([O-])c1ccc(COc2ccccc2CN2CCOCC2)cc1 | – | 23.1 µM (active)
34 | CC(=O)c1cccc(NC(=O)C2CCCN2S(=O)(=O)c2cccc3nsnc23)c1 (stereo not given) | 9.59% | –
35 | COCCNS(=O)(=O)c1cc(-c2nn3c(C)nnc3c3ccccc23)ccc1C | -19.3% | –
36 | NC(=O)COc1ccc(C23CC4CC(CC(C4)C2)C3)cc1 | -20.8% | –
37 | CCCOc1ccc(C2c3c(oc4cc(C)c(C)cc4c3=O)C(=O)N2CCCN2CCOCC2)cc1 (stereo not given) | -5.72% | –
38 | Cc1cccc(NC(=O)Cn2cc(C(=O)c3ccco3)c3ccccc32)c1 | – | 18.4 µM (active)
39 | CSc1ccc(/C=N/NC(=O)c2cccc(Cl)c2)cc1 | 2.7% | –
40 | CCc1ccccc1NC(=O)CN(C)C(=O)c1cc(C2CC2)nn1-c1ccccc1 | -25.9% | –

Row | SMILES | activity change, negative = growth inhibition | Potency
41 | O=c1c2cc(-c3ccccc3)sc2nc2n1N=C(c1cccs1)CS2 | – | 16.4 µM (active)
42 | O=C(OCC(=O)N1CCCCCC1)c1ccc(Br)c(S(=O)(=O)N2CCOCC2)c1 | -9.49% | –
43 | CN(C)C(=O)c1cccc(-c2cnc3c(NC=O)cc(-c4ccc(C(=O)N5CCOCC5)cc4)cn23)c1 | – | 29.1 µM (active)
44 | CC1CCC(NC(=O)CNC(=O)c2ccc3ccccc3c2)CC1 (stereo not given) | -25.8% | –
45 | O=C(NCc1ccc2c(c1)OCO2)c1sccc1Br | 13% | –
46 | COc1ccccc1CNC(=O)COC(=O)c1sc(C)nc1C | -9.67% | –
47 | Nc1nc2c(ncn2[C@@H]2O[C@H](CNCc3ccc(OCCCN4CCOCC4)cc3)[C@@H](O)[C@H]2O)c(=O)[nH]1 | 8.06% | –
48 | Cc1oc2ccc(O)c(CN3CCCCC3)c2c1C(=O)Nc1cccc(C(F)(F)F)c1 | – | 11.6 µM (active)
49 | Cc1ccc(NC(=O)CSc2nc3c([nH]c4ccccc43)c(=O)n2-c2ccccc2)cc1Cl | – | 11.6 µM (active)
50 | O=C(c1ccc2c(=O)n(Cc3ccco3)c(=S)[nH]c2c1)N1CCCC1 | -22.9% | –
51 | COc1ccc(Cn2ccnc2SCC(=O)NCc2ccco2)cc1 | -6.17% | –
52 | CC1CCN(CC(=O)Nc2nccs2)CC1 | -24.2% | –
53 | Cn1ccnc1-c1nnn(-c2ccc(F)cc2)n1 | -4.66% | –
54 | CC1CN(C(=S)Nc2cccc(F)c2)CC(C)O1 (stereo not given) | -2.76% | –
55 | Cc1ccc(-c2csc(NC(=O)c3cnccn3)n2)cc1C | -0.532% | –
56 | COc1cccc(C(=O)NCc2ccc3c(c2)CCN3C(=O)c2ccncc2)c1 | -12.1% | –
57 | O=C(CSc1ncnc2c1oc1ccccc12)NC1CCCC1 | -20.3% | –
58 | Cc1ccc(S(=O)(=O)N2C[C@]3(O)C[C@@H]4C(=O)N(c5ccccc5)C(=O)[C@@H]4C[C@]3(OC(=O)NC3CC3)C2)cc1 | -5.7% | –
59 | Cc1ccc2nc(-c3ccc(Br)cc3)cn2c1 | 1.32% | –
60 | Cc1sc2ncnc(N3CCC(C(=O)Nc4nc5ccc(Cl)cc5s4)CC3)c2c1C | – | 8.2 µM (active)
